Tau ThT inhib = tau fibrillization inhibition (ThT binding); P10636; recombinant tau K18 P301L, heparin-induced fibrillization, ThT fluorescence; Potency, µM (highest dose often 57.4 µM), without a hit: top-dose activity, negative = inhibition, most hits filed as inhibitors; 270,000 tested, 2.1% active; AID 1460; also: potency is read from the fitted curve at half-maximal effect; nearly all actives have a fitted effect of over 55% in size
Target sequence (P10636 561-689 P618L limits assumed): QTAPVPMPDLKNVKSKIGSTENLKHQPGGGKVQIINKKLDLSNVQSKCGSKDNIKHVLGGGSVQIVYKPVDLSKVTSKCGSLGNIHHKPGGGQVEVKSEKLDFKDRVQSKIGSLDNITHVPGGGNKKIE
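K18 P301L tau (15 uM + 0.24 uM Alexa 594-tagged), heparin 20 uM, NaOAc pH 7, 6 h 37 C; ThT 30 uM, 1 h RT, ex 450/em 510 nm.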
Tau fluor counter = counter-screen for tau fibril formation inhibitors; Potency, µM (titrated, usually from 57.7 µM), for the others: at the highest dose activity change, negative = decrease; tau K18 P301L Alexa594 fluorescence, heparin fibrillization; 280,000 tested, 0.93% active; also: potency is read from the fitted curve at half-maximal effect; nearly all actives have a fitted effect of over 55% in size
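Human tau K18 P301L (15 uM unlabeled, 0.24 uM Alexa 594-labeled) in 100 mM sodium acetate pH 7 with 20 uM heparin, 6 hr at 37 C. ThT 30 uM added, 1 hr ambient; Alexa 594 FP and total fluorescence read at 555/632 nm.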
G9a inh = inhibitors of human histone lysine methyltransferase G9a; 350,000 tested, 8.8% active; AID 504332; Potency, µM (series often up to 102 µM), for the others: at the top dose activity, negative = inhibition, actives largely listed as inhibitors; Q96KQ7; G9a H3K9 monomethylation, AlphaScreen, 2 h; also: potency is read from the fitted curve at half-maximal effect; nearly all actives have a fitted effect of over 75% in size
Target sequence (Q96KQ7 913-1193 limits assumed): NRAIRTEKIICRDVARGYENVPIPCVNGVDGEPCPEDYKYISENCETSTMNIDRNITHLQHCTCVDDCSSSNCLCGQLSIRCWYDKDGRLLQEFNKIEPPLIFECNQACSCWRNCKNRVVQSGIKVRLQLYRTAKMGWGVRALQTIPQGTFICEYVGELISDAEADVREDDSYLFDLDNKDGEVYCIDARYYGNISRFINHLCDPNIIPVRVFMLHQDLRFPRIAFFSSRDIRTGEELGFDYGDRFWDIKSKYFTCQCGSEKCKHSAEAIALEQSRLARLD
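G9a (20 nM) preincubated 15 min RT with compounds, then 500 nM biotinylated H3K9 peptide and 20 uM SAM added; 2 h RT reaction. Monomethyl-H3K9 product detected by AlphaScreen with anti-H3K9me1 antibody, streptavidin donor and anti-rabbit IgG acceptor beads.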
Tau FP inhib = blocks human tau fibril formation measured by polarization; K18 P301L tau heparin fibrillization, Alexa594 FP, 6 h; Potency, µM (top dose mostly 57.7 µM), for the others: at the highest dose activity, negative = inhibition, most hits filed as inhibitors; 280,000 tested, 0.39% active; also: potency is read from the fitted curve at half-maximal effect; nearly all actives have a fitted effect of over 55% in size
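Steps: dispense K18 P301L tau (15 uM plus 0.24 uM Alexa 594 tracer, final) in pH 7 sodium acetate; add compound; add heparin (20 uM final); incubate 6 hr, 37 C; add ThT (30 uM final); after 1 hr ambient, read FP.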
Coupling enz = inhibits coupling enzyme system, counter-screen for aldolase hits. 290,000 tested, 0.67% active. activity change, negative = inhibition, % at 58.2 µM, hits read low. coupling enzyme system counterscreen, AmpLite Red fluorescence; in the data active = activity change below about -30%
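Counterscreen lacking aldolase: glyceraldehyde-3-phosphate coupling-enzyme reagent preincubated 10 min at RT with compound (at 57.5 uM final), then substrate/coupling system with AmpLite Red added; fluorescence read at 525/598 nm after 20 min RT.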
Sfp inh = Sfp phosphopantetheinyl transferase inhibition; Biochemical Sfp PPTase activity, qHTS; Potency, µM, for inactives: largest response in the series, negative = inhibition, most hits filed as inhibitors; 310,000 tested, 3.5% active; AID 1490;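 also: the enzyme is Sfp with the accession as filed and its product quenches rhodamine fluorescence; potency is read from the fitted curve at half-maximal effect; 0% = enzyme reaction without inhibitor and -100% = no enzyme wells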
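Sfp 15 nM + cpd, 15 min RT; start w/ rhodamine-CoA 5 uM, BHQ-2-YbbR 12.5 uM (final); 50 mM Hepes pH 7.6, 10 mM MgCl2, 0.01% NP-40, 0.01% BSA; read 525/598 nm at 0 and 30 min.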
Numbers without * were called inactive; ? = inconclusive; . = not tested or not shown; ! = a repeat was not active; [ ] = dose if it differs, or a comment. The list is not random: actives were taken first. Their share in the collection is about 11%. Unless noted, calls follow the shape of the dose curve; as a rule, active = well fitted curve in the direction sought with a large enough effect; inconclusive = small, poorly fitted or top-dose-only effect, or another doubt; inactive = no such curve, though single readings can be large; an effect the other way counts as inactive or inconclusive. Unless noted, % is scaled to controls: 0 for no effect and ±100 for the full control effect.

SMILES	Tau ThT inhib	Tau fluor counter	G9a inh	Tau FP inhib	Coupling enz	Sfp inh
C=CCN1C(=O)CN=C1Nc1cccc(C)c1	-7%	-2%	35µM*	4%	1	-14%
CCOC(=O)c1ccc(NC(=O)CSc2c(C(C)C)cnc3c2c(=O)n(C)c(=O)n3C)cc1	-10%	-23%	?	-9%	.	.
Cc1cc2ccccn2c1C(=O)c1ccc(NN)c([N+](=O)[O-])c1	10µM*	?	10µM*	4%	-4	-28%
Cc1n[nH]c(=O)nc1NCc1ccco1	-12%	-2%	-32%[12.7 µM]	8%	2	-19%
COCC(=O)N1CCC[C@@]2(CCN(c3ccccn3)C2)C1	.	.	11%[12.7 µM]	.	-1	-1%
O=C(Nc1ccc(N2CCOCC2)cc1)c1cc2c(s1)CCCC2	?	-23%	40µM*	6%	-2	5%
O=c1c2c3c(sc2n2c(=S)[nH]nc2n1-c1ccccc1)CCC3	.	2%	.	6%	4	-20%
COc1ccc(-c2coc3cc(O)cc(O)c3c2=O)cc1	?	?	-3%	?	1	50µM*!
COc1ccc(Nc2nnc(SCC(=O)c3cc4ccccc4o3)s2)cc1	?	?	-134%[59 µM]	5%	-18	?
CC(=O)C1=C(O)C(=O)N(c2ccc(Br)cc2)C1c1ccc(Br)cc1 (centres undefined)	.	.	50µM*	.	7	-7%
CCOC(=O)Cc1csc(NC(=O)c2sc3nc4ccc(C)cc4cc3c2N)n1	3.2µM*	-16%	?	9%	1	3%
Cc1ccc[n+](CC(=O)Nc2cc(C(F)(F)F)ccc2Cl)c1	-8%	-14%	6%[59 µM]	-11%	2	6%
CS(=O)(=O)Nc1cccc(C2=NN(S(=O)(=O)c3ccccc3)C(c3ccco3)C2)c1 (centres undefined)	-14%	-25%	50µM*	1%	1	56µM*
CC(=O)Oc1ccc2c(=O)c(Oc3ccccc3)c(C)oc2c1OC(C)=O	?	-12%	3.2µM*	-3%	-3	?
O=C1SC(Cc2ccccc2)C(=O)N1c1ccccc1 (centres undefined)	-8%	-6%	-3%[59 µM]	1%	3	20%
COc1cc2nc(N(CCN(C)C)C(=O)c3ccc(S(=O)(=O)N(C)CC4CCCO4)cc3)sc2cc1OC (centres undefined)	.	.	32µM*	.	0	-1%
CCOc1ccc(CC(=O)NC2CC(C)(C)N(C)C(C)(C)C2)cc1OCC	.	.	-15%[12.7 µM]	.	.	.
COc1ccc(S(=O)(=O)N(Cc2nc(-c3ccc(C)cc3)no2)C2CCCCC2)cc1	-5%	-26%	19%[59 µM]	-10%	.	.
Cc1ccc(N2C(=O)c3ccccc3C2C(=O)c2cc(C)ccc2O)cc1 (centres undefined)	?	?	7.9µM*	-10%	2	?
Brc1ccc(CN2CCN(c3ccccc3)CC2)o1	.	.	?	.	0	-25%
C=CCOC(/C=C/c1ccccc1)C[Si](C)(C)C (centres undefined)	.	.	.	.	3	-2%
Cc1cccnc1NC(=S)Nc1ncccc1C	-10%	-11%	20%[2.33 µM]	4%	-1	-21%
O=C(CCNC(=O)c1ccc([N+](=O)[O-])cc1)Nc1nccs1	-7%	-3%	50µM*	2%	-1	12%
Cc1nc(C)c(C(=O)O)c(-c2ccsc2)c1C(=O)O	.	-5%	50µM*	3%	0	5%
COCCn1c(=S)[nH]c2sc3c(c2c1=O)CCCC3	.	.	7.9µM*	.	-1	-27%
SMILES	Tau ThT inhib	Tau fluor counter	G9a inh	Tau FP inhib	Coupling enz	Sfp inh
O=C(O)c1ccc(-n2cccc2/C=C2/NC(=O)N(c3ccccc3)C2=O)cc1	.	1%	8.9µM*	3%	-2	-20%
CCn1c(Cc2c(C)[nH]c3ccccc23)n[nH]c1=S	-4%	-1%	1.8µM*	0%	-12	0%
Cc1ccsc1/C=C1/C(=O)NN(c2ccccc2)C1=O	?	-29%	-19%[59 µM]	8%	-12	11%
Cc1c(NC(=O)COC(=O)CCc2c[nH]c3ccccc23)c(=O)n(-c2ccccc2)n1C	.	.	14%[0.501 µM]	.	.	9%
CCOCCCn1c(=S)[nH]c2cc(C(=O)N3CCOCC3)ccc2c1=O	14%	4%	?	-6%	10	79µM*
Cc1ccc(-c2nc3c(c(SCC(=O)N(C)c4ccccc4)n2)Cc2c(CO)cnc(C)c2O3)cc1	4%	3%	18µM*	5%	.	.
CCN(CC)S(=O)(=O)c1ccc2oc(Nc3ccc(OC)cc3)nc2c1	.	.	20%	.	1	7%
NC(=O)CC[C@@H]1NC(=O)[C@@H]2CCCN2C(=O)c2cc([N+](=O)[O-])cc(I)c2NCCC[C@@H](C(N)=O)NC1=O	-6%	-6%	45µM*	1%	0	5%
C=CCc1cccc(C=Nc2cc(Br)ccc2O)c1O	?	-18%	45µM*	1%	-1	?
CCOC(=O)C1Nc2ccc(C(=O)O)cc2C2C=CCC12 (centres undefined)	.	.	24%[0.501 µM]	.	-13	22µM*
OB(O)c1ccc(Cl)s1	3%	0%	.	1%	3	31%
CC(=O)c1cccc(Nc2nn(-c3ccc(OC(F)(F)F)cc3)nc2C(C)=O)c1	-3%	-4%	4%[59 µM]	9%	.	.
Cc1ccsc1C=C1C(=O)c2ccccc2C1=O	14µM*	?	28µM*	-2%	1	3%
COc1ccc(N2CCN(S(=O)(=O)c3cccs3)CC2)cc1	-23%	-23%	25µM*	5%	1	2%
Cc1nc(N)sc1N=Nc1ccc(Br)cc1	4µM*	16µM*[quencher]	?	8%	-2	-14%
CC(C)C(=O)N1CCc2cc(-c3csc(N)n3)ccc21	?	-17%	?	-14%	1	40µM*
COC(=O)CCN(C(=O)C1CCN(S(=O)(=O)c2c(C)noc2/C=C/c2ccccc2F)CC1)c1ccccc1	-4%	-4%	5%[59 µM]	-9%	.	.
COc1ccc(N=C2S/C(=C\c3ccc(C)o3)C(=O)N2CC(C)C)cc1	?	-27%	8.9µM*	2%	-3	28µM*
COc1ccc(-n2nc(C(=O)NCCc3ccc(OC)c(OC)c3)c3c4ccccc4n(C)c3c2=O)cc1Cl	-3%	-18%	3%[59 µM]	?	.	.
COc1ccc(/C=N/N2CCN(c3ccc(Cl)cc3)CC2)cc1	.	.	9%	.	0	14%

Bioassay records from PubChem BioAssay.
